The supplement of paper PMC8728848
About 410 targets per protein were measured; listed, in parts, are those with the strongest signals and a random draw of the rest.

Experiments:
Experiment in all cases: glycan array binding signal (z-score within array); higher = stronger binding
Settings in all cases: glycan notation: IUPAC condensed, linker removed
[1] = biological target: Fuc(a1-2)Gal(b1-4)GlcNAc(b1-3)Gal(b1-4)GlcNAc
Summary of the method: (§1)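 From the Consortium for Functional Glycomics database, 3228 arrays were curated, keeping only those whose protein sequence was available. Binding is given as a within-array Z-score averaged across arrays sharing a protein sequence and across linkers. Negative Z-scores can be read as non-binding.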

[2] = biological target: Fuc(a1-3)[Gal3S(b1-4)]GlcNAc6S
Summary of the method: as §1

[3] = biological target: Fuc(a1-3)[Neu5Ac(a2-3)]Gal(b1-4)GlcNAc(b1-3)GalNAc
Summary of the method: as §1

[4] = biological target: Gal(b1-3)GalNAc(b1-4)[Neu5Ac(a2-3)]Gal(b1-4)Glc
Summary of the method: as §1

[5] = biological target: Gal(b1-3)[Fuc(a1-4)]GlcNAc(b1-3)Gal(b1-4)[Fuc(a1-3)]GlcNAc
Summary of the method: as §1

Gal(b1-4)Glc6S = biological target: Gal(b1-4)Glc6S
Summary of the method: as §1

[6] = biological target: Gal(b1-4)GlcNAc(b1-2)Man(a1-6)Man(b1-4)GlcNAc(b1-4)GlcNAc
Summary of the method: as §1

[7] = biological target: Gal(b1-4)GlcNAc(b1-2)Man(a1-6)[Man(a1-3)]Man(b1-4)GlcNAc(b1-4)GlcNAc
Summary of the method: as §1

[8] = biological target: Gal(b1-4)GlcNAc(b1-6)[Gal(b1-3)]GalNAc
Summary of the method: as §1

[9] = biological target: Gal3S(b1-3)[Fuc(a1-4)]GlcNAc
Summary of the method: as §1

GalNAc(b1-3)Gal = biological target: GalNAc(b1-3)Gal
Summary of the method: as §1

[10] = biological target: GalNAc(b1-3)Gal(a1-4)Gal(b1-4)GlcNAc
Summary of the method: as §1

[11] = biological target: GlcNAc(a1-4)Gal(b1-4)GlcNAc(b1-3)Gal(b1-4)[Fuc(a1-3)]GlcNAc(b1-3)Gal(b1-4)[Fuc(a1-3)]GlcNAc
Summary of the method: as §1

[12] = biological target: GlcNAc(b1-2)Man(a1-3)[GlcNAc(b1-2)Man(a1-6)]Man(b1-4)GlcNAc(b1-4)GlcNAc
Summary of the method: as §1

GlcNAc(b1-3)Gal(b1-4)Glc = biological target: GlcNAc(b1-3)Gal(b1-4)Glc
Summary of the method: as §1

Kdn(a2-3)Gal(b1-4)GlcNAc = biological target: Kdn(a2-3)Gal(b1-4)GlcNAc
Summary of the method: as §1

[13] = biological target: Man(a1-2)Man(a1-2)Man(a1-3)Man
Summary of the method: as §1

Man(a1-3)[Man(a1-6)]Man = biological target: Man(a1-3)[Man(a1-6)]Man
Summary of the method: as §1

[14] = biological target: Neu5Ac(a2-3)Gal(b1-3)GalNAc(b1-3)Gal(a1-4)Gal(b1-4)Glc
Summary of the method: as §1

[15] = biological target: Neu5Ac(a2-3)Gal(b1-3)[Neu5Ac(a2-3)Gal(b1-4)]GlcNAc
Summary of the method: as §1

Neu5Ac(a2-6)Gal(b1-4)Glc = biological target: Neu5Ac(a2-6)Gal(b1-4)Glc
Summary of the method: as §1

[16] = biological target: Neu5Ac(a2-8)Neu5Ac(a2-3)[GalNAc(b1-4)]Gal(b1-4)Glc
Summary of the method: as §1

[17] = biological target: Neu5Ac9Ac(a2-3)Gal(b1-3)GlcNAc
Summary of the method: as §1

[18] = biological target: Neu5Ac9Ac(a2-6)Gal(b1-4)GlcNAc
Summary of the method: as §1

[19] = biological target: Neu5Gc(a2-3)Gal(b1-4)[Fuc(a1-3)]GlcNAc
Summary of the method: as §1

[20] = biological target: Kdn(a2-3)Gal(b1-4)[Fuc(a1-3)]GlcNAc
Summary of the method: as §1

Kdn(a2-6)Gal(b1-4)GlcNAc = biological target: Kdn(a2-6)Gal(b1-4)GlcNAc
Summary of the method: as §1

Man(b1-4)GlcNAc = biological target: Man(b1-4)GlcNAc
Summary of the method: as §1

Neu5Ac(a2-3)Gal = biological target: Neu5Ac(a2-3)Gal
Summary of the method: as §1

[21] = biological target: Neu5Ac(a2-3)Gal(b1-4)GlcNAc(b1-2)Man(a1-3)[GlcNAc(b1-4)][Neu5Ac(a2-3)Gal(b1-4)GlcNAc(b1-2)Man(a1-6)]Man(b1-4)GlcNAc(b1-4)GlcNAc
Summary of the method: as §1

[22] = biological target: Neu5Ac(a2-3)Gal(b1-4)GlcNAc(b1-3)Gal(b1-4)GlcNAc(b1-6)[Gal(b1-3)]GalNAc
Summary of the method: as §1

[23] = biological target: Neu5Ac(a2-3)Gal(b1-4)GlcNAc(b1-3)GalNAc
Summary of the method: as §1

[24] = biological target: Neu5Ac(a2-3)Gal(b1-4)[Fuc(a1-3)]GlcNAc(b1-3)Gal
Summary of the method: as §1

Neu5Ac(a2-3)GalNAc = biological target: Neu5Ac(a2-3)GalNAc
Summary of the method: as §1

[25] = biological target: Neu5Ac(a2-6)Gal(b1-4)GlcNAc(b1-2)Man(a1-3)[Neu5Ac(a2-3)Gal(b1-4)GlcNAc(b1-2)Man(a1-6)]Man(b1-4)GlcNAc(b1-4)GlcNAc
Summary of the method: as §1

Neu5Ac(a2-6)GalNAc = biological target: Neu5Ac(a2-6)GalNAc
Summary of the method: as §1

[26] = biological target: Neu5Ac(a2-8)Neu5Ac(a2-3)Gal(b1-3)GalNAc(b1-4)[Neu5Ac(a2-3)]Gal(b1-4)Glc
Summary of the method: as §1

[27] = biological target: Neu5Ac(a2-8)Neu5Ac(a2-8)Neu5Ac(a2-8)Neu5Ac(a2-3)[GalNAc(b1-4)]Gal(b1-4)Glc
Summary of the method: as §1

[28] = biological target: Neu5Gc(a2-3)Gal(b1-4)GlcNAc
Summary of the method: as §1

Binder	glycan array binding signal (z-score) [1]	glycan array binding signal (z-score) [2]	glycan array binding signal (z-score) [3]	glycan array binding signal (z-score) [4]	glycan array binding signal (z-score) [5]	glycan array binding signal (z-score) (Gal(b1-4)Glc6S)	glycan array binding signal (z-score) [6]	glycan array binding signal (z-score) [7]	glycan array binding signal (z-score) [8]	glycan array binding signal (z-score) [9]	glycan array binding signal (z-score) (GalNAc(b1-3)Gal)	glycan array binding signal (z-score) [10]	glycan array binding signal (z-score) [11]	glycan array binding signal (z-score) [12]	glycan array binding signal (z-score) (GlcNAc(b1-3)Gal(b1-4)Glc)	glycan array binding signal (z-score) (Kdn(a2-3)Gal(b1-4)GlcNAc)	glycan array binding signal (z-score) [13]	glycan array binding signal (z-score) (Man(a1-3)[Man(a1-6)]Man)	glycan array binding signal (z-score) [14]	glycan array binding signal (z-score) [15]	glycan array binding signal (z-score) (Neu5Ac(a2-6)Gal(b1-4)Glc)	glycan array binding signal (z-score) [16]	glycan array binding signal (z-score) [17]	glycan array binding signal (z-score) [18]	glycan array binding signal (z-score) [19]	glycan array binding signal (z-score) [20]	glycan array binding signal (z-score) (Kdn(a2-6)Gal(b1-4)GlcNAc)	glycan array binding signal (z-score) (Man(b1-4)GlcNAc)	glycan array binding signal (z-score) (Neu5Ac(a2-3)Gal)	glycan array binding signal (z-score) [21]	glycan array binding signal (z-score) [22]	glycan array binding signal (z-score) [23]	glycan array binding signal (z-score) [24]	glycan array binding signal (z-score) (Neu5Ac(a2-3)GalNAc)	glycan array binding signal (z-score) [25]	glycan array binding signal (z-score) (Neu5Ac(a2-6)GalNAc)	glycan array binding signal (z-score) [26]	glycan array binding signal (z-score) [27]	glycan array binding signal (z-score) [28]
Flo11 (Saccharomyces cerevisiae), Q1H8S8 (protein) MGSSHHHHHHSSGLVPRGSHMFPTALVPRGSSEGTSCNSIVNGCPNLDFNWHMDQQNIMQYTLDVTSVSWVQDNTYQITIHVKGKENIDLKYLWSLKIIGVTGPKGTVQLYGYNENTYLIDNPTDFTATFEVYATQDVNSCQVWMPNFQIQFEYLQGSAAQYASSWQWGTTSFDLSTGCNNYDNQGHSQTDFPGFYWNIDCDNNCGGTKSS	-0.01	1.26	3.1	2.88	-0.502	-0.505	-0.507	-0.506	-0.482	-0.502	3.63	4.27	0.071	-0.505	1.26	-0.496	-0.505	-0.502	3.08	-0.511	-0.507	3.67	-0.505	-0.494	3.45	–	–	–	–	–	–	–	–	–	–	–	–	–	–
EULS2 M3 (Oryza sativa) (protein) MVYCRANPNYAMTARNGAVVLAPANPKDEYQHWIKDMRWSTSIKDEEGYPAFALVNKATGQAIKHSLGQSHPVRLVPYNPEVMDESVLWTESRDVGNGFRCIRMVNNIYLNFDAFHGDKYHGGVRDGTDIVLWKLCEGDSLRWKIQPYYILEQKLISEEDLNSAVDHHHHHH	–	–	–	–	–	–	–	–	–	–	–	–	–	–	–	–	–	–	–	–	–	–	–	–	–	0.28	-0.599	0.117	-1.29	-0.414	-0.345	-0.286	0.557	-0.085	-0.391	-0.8	1.61	-0.424	0.145
